Screening results: PubChem, SRMLSC
In the library only some 6.8% were active in any assay of this set; here they are far more common.
PMK inhibit: S. pneumoniae PMK inhibitors, primary screen, biochemical, mevalonate pathway, pilot trial included; purified PMK, PK/LDH-coupled NADH absorbance 340 nm; inhibition, % at 10 µM; 0.49% of 65,000 active; AID 539, 2006;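 active = top-ranked compounds by inhibition in the single 10 µM screen, taking a fixed number of the strongest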
Spn DPM-DC inh: S. pneumoniae DPM-DC inhibitors, primary screen, biochemical, PK/LDH-coupled NADH fluorescence | diphosphomevalonate decarboxylase (Streptococcus pneumoniae D39) | 0.49% of 65,000 active | purified DPM-DC | calls only at 10 µM;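 active = the 320 compounds with the highest percent inhibition in the single-dose primary screen, excluding strongly autofluorescent ones, cut at about 32% in these data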;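 also: kinetic rate of NADH fluorescence loss reporting ADP formed by the decarboxylase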
Autofluor 339: intrinsic fluorescence of library compounds, ex339/em460 – biochemical, MLSMR library, data from DPM-DC assay, artefact control, profiling panel; compound autofluorescence, ex339/em460 nm, NADH buffer; stronger effect = higher value; 1 = no-compound wells, NADH background; fluorescence fold increase at 10 µM; 5.5% of 65,000 active; AID 709, 2007;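 active = at 10 µM, mean starting fluorescence two-fold or more over control wells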;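 also: signal is the first read of a kinetic run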
Spn MK inh: S. pneumoniae MK inhibitors, primary screen, biochemical, PK/LDH-coupled NADH absorbance; purified MK, PK/LDH-coupled NADH absorbance 340 nm; 0.48% of 65,000 active; mevalonate kinase [Streptococcus pneumoniae D39]; inhibition, % at 10 µM;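 active = ranked among the strongest by inhibition in the single 10 µM screen, a fixed top-ranked set picked for dose follow-up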
Abs 340nm: compound light absorbance at 340 nm, profiling panel, artefact control, biochemical, MLSMR library, data from PS, PMK, MK assays. compound absorbance at 340 nm, fold over control. fold change at 10 µM. AID 708, 2007. 65,000 tested, under 10 active;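 active = at 10 µM dose, initial 340 nm absorbance at least 2 fold that of control wells; inactive = change under 2 fold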;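 also: initial absorbance extrapolated from kinetic A340 decline of NADH oxidation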
NADH coupling: inhibitors of PK/LDH coupling enzymes, profiling panel, artefact control, biochemical, MLSMR library; IC50, µM (doses to about 10 µM); 0.02% of 65,000 active; coupled PK/LDH NADH assays, four targets;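 active = single-dose screening hits from any of four coupled enzyme assays that gave an IC50 when retested across doses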;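 also: the DPM-DC format reads NADH fluorescence rather than 340 nm absorbance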
Each line names hits and unclear results; the compound was inactive in the other large screens.

Cc1cccc(N(C)C(=O)c2cc3cc4ccc(C)cc4nc3o2)c1	none
O=C(NCCc1ccccc1)C1CCCN(S(=O)(=O)c2cccs2)C1 (stereo not given)	none
O=C(CNCC1CCCO1)N1CCCc2ccccc21 (stereo not given)	none
CCNC(=O)c1cc2c(=O)n3cccc(C)c3nc2n(CCc2ccccc2)c1=N	Autofluor 339 2.3 (not shown: Spn DPM-DC inh)
CCC1CCCCN1C(=O)CSc1nc(N)c(NC(=O)c2ccc(OC)c(OC)c2)c(=O)[nH]1 (stereo not given)	none
Cc1ccccc1Cn1nc(C)c(NC(=O)c2cc3nc(-c4ccco4)cc(C(F)(F)F)n3n2)c1C	none
O=C(Oc1cc2oc(=O)c3c(c2cc1Cl)CCCC3)c1ccco1	Autofluor 339 2.5 (not shown: Spn DPM-DC inh)
COc1ccc(N2CCN(C(=O)c3cn(C4CCCC4)c(=O)c4c3c3ccccc3n4C)CC2)cc1	none
O=C(c1cc2ccccc2oc1=O)N1CCN(c2ccc(N3CCOCC3)nn2)CC1	none
CC(=O)Nc1ccc(NC(=O)c2c(C)nc3ccccn23)cc1	none
CCCCC(=O)Nc1ccc(NC(=O)c2ccccc2OC)cn1	none
CCOC(=O)C1=C(C)N2C(=C(C#N)[C@@H]1c1ccc(C(=O)OC)cc1)SC[C@@]2(O)C(C)(C)C	none
COc1ccc2c(c1OC)CN(C)CCc1cc3c(cc1C(O)C2)OCO3 (stereo not given)	PMK inhibit 25
CS(=O)(=O)c1nc(-c2cccs2)cc(C(F)(F)F)n1	Autofluor 339 2.2 (not shown: Spn DPM-DC inh)
COC(=O)c1ccc2c(c1)N(C)CCS2	Autofluor 339 2.1 (not shown: Spn DPM-DC inh)
CCOC(=O)C1CCN(Cc2ccc(OC)c(C)c2OC)CC1	Spn MK inh 48.0
CC(=O)Nc1ccc(S(=O)(=O)NC(=O)C23CC4CC(CC(C4)C2)C3)cc1	none
O=C1c2ccccc2NC(c2cnc3ccccc3n2)N1O (stereo not given)	none
Cc1ccc2[nH]c(-c3ccccc3)cc(=O)c2c1	Autofluor 339 2.16 (not shown: Spn DPM-DC inh)
CN(Cc1ccc(-n2cccn2)cc1)C(=O)c1cnn2c1NC(c1ccco1)CC2C(F)(F)F (stereo not given)	none
CN(c1ccc(C(=O)NC2CC2)cc1)S(=O)(=O)c1ccccc1	none
Cc1ccc(-n2c(-c3ccncc3)nnc2-c2cccs2)cc1	none
COc1cccc(C(=O)Nc2ccc3nc(N4CCN(c5ncccn5)CC4)cc(C)c3c2)c1OC	none
Cc1nn(C)cc1CN(C)C(=O)c1cc2nc(-c3ccco3)cc(C(F)(F)F)n2n1	Autofluor 339 2.7
COc1ccc(CC(NC(C)=O)C(=O)NC2CCN(c3nc(C)cc(C)c3C#N)CC2)c(OC)c1 (stereo not given)	Autofluor 339 2.01
C=C(C)COc1ccc2c(C)c(C)c(=O)oc2c1OCC(=C)C	Autofluor 339 2.1 (not shown: Spn DPM-DC inh)
COc1cccc(CSc2nnc(-c3ccco3)n2C)c1	none
Cc1cccc2cc(CN(CCN3CCOCC3)C(=O)Nc3ccccc3F)c(=O)[nH]c12	none
COC(=O)c1[nH]c2ccc(C)cc2c1NC(=O)CN1CCN(c2ccccc2)CC1	Autofluor 339 2.13
Cc1cccn2c(=O)c3cc(C#N)c(=O)n(-c4c(C)n(C)n(-c5ccccc5)c4=O)c3nc12	none
CCC(=O)N1CCc2cc(Br)cc(S(=O)(=O)NCC3CCCN3CC)c21 (stereo not given)	none
CC1=C(C#N)C(C(F)(F)F)(C(F)(F)F)N=C(c2ccco2)N1	none
COc1ccc2[nH]c(=O)c(C(c3nnnn3C3CCCCC3)N3CCN(C)CC3)cc2c1 (stereo not given)	Autofluor 339 4.5 (not shown: Spn DPM-DC inh)
O=c1oc2ccccc2c(N2CCCCC2)c1CN1CCCCC1	none
CS(=O)(=O)N(CC(=O)NCc1ccc2c(c1)OCO2)Cc1ccccc1	none
COc1ccc(N2CCN(C(c3ccccc3)c3sc4nc(C)nn4c3O)CC2)cc1 (stereo not given)	none
CCN(CC)CCNC(=O)c1nn(-c2ccc(C)cc2)c(=O)c2c1c1ccccc1n2C	Autofluor 339 3.1
COc1ccc(-c2cc(C(=O)N3CCN(c4ccccn4)CC3)c3ccccc3n2)cc1	Autofluor 339 2.7
O=C(O)c1c[nH]c2ccc(S(=O)(=O)N3CCOCC3)cc12	none
CCOC(=O)c1cc2c(=O)n3ccccc3nc2n(CCOC)c1=NC(=O)C(C)(C)C	Autofluor 339 2.3 (not shown: Spn DPM-DC inh)
Oc1ccc(-c2nc3ccccn3c2NCc2ccc3c(c2)OCO3)cc1	Autofluor 339 3.7 (not shown: Spn DPM-DC inh)
c1coc(CNc2ncnc3sc4c(c23)CCCCC4)c1	none
